# Laboratory results published in the supplement of paper PMC8728848.
# This excerpt belongs to a sample that is enriched for the strongest signals.
# B1: Langerin K313I (Homo sapiens), Q9UJ71 (protein)
# chain: STLNAQIPELKSDLEKASALNTKIRALQGSLENMSKLLKRQNDILQVVSQGWKYFKGNFYYFSLIPKTWYSAEQFCVSRNSHLTSVTSESEQEFLYKTAGGLIYWIGLTKAGMEGDWSWVDDTPFNKVQSARFWIPGEPNNAGNNEHCGNIKAPSLQAWNDAPCDITFLFICKRPYVPSEP
# Experiments:
# Assay in all cases: glycan array binding signal (z-score within array); higher = stronger binding
# Settings in all cases: glycan notation: IUPAC condensed, linker removed
# [1] = target: Fuc(a1-2)Gal(b1-3)GlcNAc(b1-3)Gal(b1-4)Glc
# In short: (§1)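 Arrays were curated from the Consortium for Functional Glycomics database, 3228 in total, and kept only where the protein sequence was available. Binding is expressed as a within-array Z-score. This score was averaged across arrays of the same protein sequence at different concentrations or buffers and across linkers, and negative values can be read as non-binding.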
# [2] = target: Fuc(a1-2)Gal(b1-4)[Fuc(a1-3)]GlcNAc(b1-3)Gal(b1-4)[Fuc(a1-3)]GlcNAc(b1-3)Gal(b1-4)[Fuc(a1-3)]GlcNAc
# In short: as §1
# Fuc(a1-2)[Gal(a1-3)]Gal = target: Fuc(a1-2)[Gal(a1-3)]Gal
# In short: as §1
# [3] = target: Fuc(a1-2)[Gal(a1-3)]Gal(b1-3)GlcNAc(b1-2)Man(a1-3)[Fuc(a1-2)[Gal(a1-3)]Gal(b1-3)GlcNAc(b1-2)Man(a1-6)]Man(b1-4)GlcNAc(b1-4)GlcNAc
# In short: as §1
# [4] = target: Fuc(a1-2)[Gal(a1-4)]Gal(b1-4)GlcNAc
# In short: as §1
# [5] = target: Fuc(a1-2)[GalNAc(a1-3)]Gal(b1-4)[Fuc(a1-3)]GlcNAc(b1-3)GalNAc
# In short: as §1
# [6] = target: Fuc(a1-2)[GalNAc(b1-3)]Gal
# In short: as §1
# Fuc(b1-3)GlcNAc = target: Fuc(b1-3)GlcNAc
# In short: as §1
# Gal(a1-2)Gal = target: Gal(a1-2)Gal
# In short: as §1
# [7] = target: Gal(a1-3)Gal(b1-3)[Fuc(a1-4)]GlcNAc(b1-2)Man(a1-3)[Gal(a1-3)Gal(b1-3)[Fuc(a1-4)]GlcNAc(b1-2)Man(a1-6)]Man(b1-4)GlcNAc(b1-4)GlcNAc
# In short: as §1
# [8] = target: Gal(b1-3)GlcNAc(b1-3)Gal(b1-4)Glc
# In short: as §1
# [9] = target: Gal(b1-3)GlcNAc(b1-3)Gal(b1-4)[Fuc(a1-3)]GlcNAc(b1-6)[Gal(b1-3)GlcNAc(b1-3)]Gal(b1-4)Glc
# In short: as §1
# [10] = target: Gal(b1-3)GlcNAc(b1-6)[Gal(b1-3)]GalNAc
# In short: as §1
# [11] = target: Gal(b1-3)[Fuc(a1-4)]GlcNAc(b1-3)Gal(b1-3)[Fuc(a1-4)]GlcNAc
# In short: as §1
# Gal(b1-4)GlcNAc = target: Gal(b1-4)GlcNAc
# In short: as §1
# [12] = target: Gal(b1-4)GlcNAc(b1-2)Man(a1-3)[Gal(b1-4)GlcNAc(b1-2)Man(a1-6)][Gal(b1-4)GlcNAc(b1-4)]Man(b1-4)GlcNAc(b1-4)[Fuc(a1-6)]GlcNAc
# In short: as §1
# [13] = target: Gal(b1-4)GlcNAc(b1-2)Man(a1-6)Man(b1-4)GlcNAc(b1-4)GlcNAc
# In short: as §1
# [14] = target: Gal(b1-4)GlcNAc(b1-3)Gal(b1-4)GlcNAc(b1-2)Man(a1-3)[Gal(b1-4)GlcNAc(b1-3)Gal(b1-4)GlcNAc(b1-2)Man(a1-6)]Man(b1-4)GlcNAc(b1-4)GlcNAc
# In short: as §1
# [15] = target: Gal(b1-4)GlcNAc(b1-3)Gal(b1-4)GlcNAc(b1-3)Gal(b1-4)GlcNAc(b1-3)Gal(b1-4)GlcNAc(b1-2)Man(a1-3)[Gal(b1-4)GlcNAc(b1-3)Gal(b1-4)GlcNAc(b1-3)Gal(b1-4)GlcNAc(b1-3)Gal(b1-4)GlcNAc(b1-2)Man(a1-6)]Man(b1-4)GlcNAc(b1-4)GlcNAc
# In short: as §1
# [16] = target: Gal(b1-4)GlcNAc(b1-3)Gal(b1-4)GlcNAc(b1-3)Gal(b1-4)GlcNAc(b1-3)Gal(b1-4)GlcNAc(b1-3)Gal(b1-4)GlcNAc(b1-3)Gal(b1-4)GlcNAc(b1-2)Man(a1-3)[Gal(b1-4)GlcNAc(b1-3)Gal(b1-4)GlcNAc(b1-3)Gal(b1-4)GlcNAc(b1-3)Gal(b1-4)GlcNAc(b1-3)Gal(b1-4)GlcNAc(b1-3)Gal(b1-4)GlcNAc(b1-2)Man(a1-6)]Man(b1-4)GlcNAc(b1-4)GlcNAc
# In short: as §1
# [17] = target: Gal(b1-4)GlcNAc(b1-3)Gal(b1-4)GlcNAc(b1-6)[Gal(b1-3)]GalNAc
# In short: as §1
# [18] = target: Gal(b1-4)GlcNAc(b1-3)GalNAc
# In short: as §1
# [19] = target: Gal(b1-4)GlcNAc(b1-3)[GlcNAc(b1-6)]Gal(b1-4)GlcNAc
# In short: as §1
# Gal(b1-6)Gal = target: Gal(b1-6)Gal
# In short: as §1
# Gal3S(b1-3)GlcNAc = target: Gal3S(b1-3)GlcNAc
# In short: as §1
# [20] = target: Gal3S(b1-4)[Fuc(a1-3)]GlcNAc6S
# In short: as §1
# Gal6P(b1-4)GlcNAc = target: Gal6P(b1-4)GlcNAc
# In short: as §1
# GalNAc(b1-3)Gal = target: GalNAc(b1-3)Gal
# In short: as §1
# GalNAc(b1-3)GalNAc = target: GalNAc(b1-3)GalNAc
# In short: as §1
# GalNAc(b1-6)GalNAc = target: GalNAc(b1-6)GalNAc
# In short: as §1
# [21] = target: GlcNAc(a1-3)Gal(b1-4)GlcNAc
# In short: as §1
# [22] = target: GlcNAc(b1-2)Man(a1-3)[GlcNAc(b1-4)][GlcNAc(b1-2)Man(a1-6)]Man(b1-4)GlcNAc(b1-4)[Fuc(a1-6)]GlcNAc
# In short: as §1
# [23] = target: GlcNAc(b1-3)Gal(b1-4)GlcNAc
# In short: as §1
# [24] = target: GlcNAc(b1-3)Gal(b1-4)GlcNAc(b1-2)[GlcNAc(b1-3)Gal(b1-4)GlcNAc(b1-6)]Man(a1-6)[GlcNAc(b1-3)Gal(b1-4)GlcNAc(b1-2)Man(a1-3)]Man(b1-4)GlcNAc(b1-4)GlcNAc
# In short: as §1
# [25] = target: GlcNAc(b1-3)Gal(b1-4)GlcNAc(b1-3)Gal(b1-4)GlcNAc(b1-2)Man(a1-3)[GlcNAc(b1-3)Gal(b1-4)GlcNAc(b1-3)Gal(b1-4)GlcNAc(b1-2)Man(a1-6)]Man(b1-4)GlcNAc(b1-4)[Fuc(a1-6)]GlcNAc
# In short: as §1
# [26] = target: GlcNAc(b1-3)Gal(b1-4)GlcNAc(b1-3)Gal(b1-4)GlcNAc(b1-2)[GlcNAc(b1-3)Gal(b1-4)GlcNAc(b1-3)Gal(b1-4)GlcNAc(b1-6)]Man(a1-6)[GlcNAc(b1-3)Gal(b1-4)GlcNAc(b1-3)Gal(b1-4)GlcNAc(b1-2)Man(a1-3)]Man(b1-4)GlcNAc(b1-4)[Fuc(a1-6)]GlcNAc
# In short: as §1
# [27] = target: GlcNAc(b1-3)Gal(b1-4)GlcNAc(b1-3)Gal(b1-4)GlcNAc(b1-3)Gal(b1-4)GlcNAc(b1-3)Gal(b1-4)GlcNAc(b1-2)Man(a1-3)[GlcNAc(b1-3)Gal(b1-4)GlcNAc(b1-3)Gal(b1-4)GlcNAc(b1-3)Gal(b1-4)GlcNAc(b1-3)Gal(b1-4)GlcNAc(b1-2)Man(a1-6)]Man(b1-4)GlcNAc(b1-4)[Fuc(a1-6)]GlcNAc
# In short: as §1
# [28] = target: GlcNAc(b1-3)Gal(b1-4)GlcNAc(b1-6)[GlcNAc(b1-3)]Gal(b1-4)GlcNAc
# In short: as §1
# [29] = target: GlcNAc(b1-3)[GlcNAc(b1-6)]Gal(b1-4)GlcNAc
# In short: as §1
# Kdn(a2-3)Gal(b1-3)GalNAc = target: Kdn(a2-3)Gal(b1-3)GalNAc
# In short: as §1
# [30] = target: Man(a1-2)Man(a1-2)Man(a1-6)[Man(a1-3)]Man
# In short: as §1
# [31] = target: Man(a1-2)Man(a1-3)[Man(a1-2)Man(a1-6)]Man(a1-6)[Man(a1-2)Man(a1-2)Man(a1-3)]Man
# In short: as §1
# [32] = target: Man(a1-2)Man(a1-3)[Man(a1-6)]Man(a1-6)[Man(a1-2)Man(a1-3)]Man(b1-4)GlcNAc(b1-4)GlcNAc
# In short: as §1
# [33] = target: Man(a1-2)Man(a1-6)[Man(a1-3)]Man(a1-6)[Man(a1-2)Man(a1-2)Man(a1-3)]Man(b1-4)GlcNAc(b1-4)GlcNAc
# In short: as §1
# [34] = target: Neu5Ac(a2-3)Gal(b1-4)GlcNAc(b1-3)Gal(b1-4)GlcNAc
# In short: as §1
# [35] = target: Neu5Ac(a2-3)Gal(b1-4)GlcNAc(b1-3)Gal(b1-4)GlcNAc(b1-3)[Neu5Ac(a2-3)Gal(b1-4)GlcNAc(b1-3)Gal(b1-4)GlcNAc(b1-6)]GalNAc
# In short: as §1
# Neu5Ac(a2-6)Gal(b1-4)Glc = target: Neu5Ac(a2-6)Gal(b1-4)Glc
# In short: as §1
# [36] = target: Neu5Ac(a2-6)GlcNAc(b1-4)GlcNAc
# In short: as §1
# [37] = target: Neu5Gc(a2-3)Gal(b1-4)GlcNAc(b1-3)Gal(b1-4)GlcNAc(b1-2)Man(a1-3)[Neu5Gc(a2-3)Gal(b1-4)GlcNAc(b1-3)Gal(b1-4)GlcNAc(b1-2)Man(a1-6)]Man(b1-4)GlcNAc(b1-4)GlcNAc
# In short: as §1
binder,measurement,setting,value
B1,glycan array binding signal (z-score),[1],-0.379
same,glycan array binding signal (z-score),[2],-0.042
same,glycan array binding signal (z-score),Fuc(a1-2)[Gal(a1-3)]Gal,4.11
same,glycan array binding signal (z-score),[3],-0.164
same,glycan array binding signal (z-score),[4],-0.287
same,glycan array binding signal (z-score),[5],0.321
same,glycan array binding signal (z-score),[6],-0.358
same,glycan array binding signal (z-score),Fuc(b1-3)GlcNAc,-0.307
same,glycan array binding signal (z-score),Gal(a1-2)Gal,-0.155
same,glycan array binding signal (z-score),[7],0.468
same,glycan array binding signal (z-score),[8],-0.361
same,glycan array binding signal (z-score),[9],-0.333
same,glycan array binding signal (z-score),[10],-0.253
same,glycan array binding signal (z-score),[11],0.067
same,glycan array binding signal (z-score),Gal(b1-4)GlcNAc,-0.346
same,glycan array binding signal (z-score),[12],-0.254
same,glycan array binding signal (z-score),[13],-0.235
same,glycan array binding signal (z-score),[14],0.326
same,glycan array binding signal (z-score),[15],0.149
same,glycan array binding signal (z-score),[16],0.037
same,glycan array binding signal (z-score),[17],0.134
same,glycan array binding signal (z-score),[18],-0.373
same,glycan array binding signal (z-score),[19],-0.314
same,glycan array binding signal (z-score),Gal(b1-6)Gal,-0.178
same,glycan array binding signal (z-score),Gal3S(b1-3)GlcNAc,-0.376
same,glycan array binding signal (z-score),[20],-0.39
same,glycan array binding signal (z-score),Gal6P(b1-4)GlcNAc,-0.298
same,glycan array binding signal (z-score),GalNAc(b1-3)Gal,-0.374
same,glycan array binding signal (z-score),GalNAc(b1-3)GalNAc,3.83
same,glycan array binding signal (z-score),GalNAc(b1-6)GalNAc,-0.384
same,glycan array binding signal (z-score),[21],-0.393
same,glycan array binding signal (z-score),[22],4.2
same,glycan array binding signal (z-score),[23],3.17
same,glycan array binding signal (z-score),[24],4.12
same,glycan array binding signal (z-score),[25],3.2
same,glycan array binding signal (z-score),[26],9.38
same,glycan array binding signal (z-score),[27],-0.005
same,glycan array binding signal (z-score),[28],10.1
same,glycan array binding signal (z-score),[29],6.18
same,glycan array binding signal (z-score),Kdn(a2-3)Gal(b1-3)GalNAc,0.361
same,glycan array binding signal (z-score),[30],7.95
same,glycan array binding signal (z-score),[31],3.54
same,glycan array binding signal (z-score),[32],-0.194
same,glycan array binding signal (z-score),[33],0.146
same,glycan array binding signal (z-score),[34],-0.396
same,glycan array binding signal (z-score),[35],-0.089
same,glycan array binding signal (z-score),Neu5Ac(a2-6)Gal(b1-4)Glc,-0.278
same,glycan array binding signal (z-score),[36],-0.387
same,glycan array binding signal (z-score),[37],0.158
